Laboratory results from PubChem BioAssay (NCATS).
“And” between values parts separate entries of the source, which are not always exact repeats. Equal entries are not always repeated. Inconclusive results are not listed. Some structures have more than one record in an assay (separate samples or runs), and their calls can disagree. The source made the active and inactive calls. Calls come from the whole dose curve; as a rule, active = well fitted curve in the direction sought with a large enough effect; inconclusive = small, poorly fitted or top-dose-only effect, or another doubt; inactive = no such curve, though single readings can be large; an effect the other way counts as inactive or inconclusive.

Key:
HEK293 = assay: Cytotoxic Profiling of Annotated Libraries Using Quantitative High-Throughput Screening (AID 1296008); settings: Five cell lines viability, CellTiter-Glo ATP luminescence, 48-72 h; max response: hits give low values; note: nearly all actives have a fitted effect of over 60% in size; note: potency is the fitted concentration of half-maximal effect
Procedure, shortened: (§1)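 Cytotoxicity was measured as CellTiter-Glo ATP luminescence, read after 10 min at room temperature. Compound treatment of the cells lasted 48 or 72 hr at 37 degrees Celsius in a qHTS format.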

HaCat [1] = assay: as above; settings: Five cell lines viability, CellTiter-Glo ATP luminescence, 48-72 h; max response: hits give low values
Procedure, shortened: as §1

KB-3-1 = assay: as above; settings: Five cell lines viability, CellTiter-Glo ATP luminescence, 48-72 h; max response: hits give low values
Procedure, shortened: as §1

NIH3T3 [2] = assay: as above; settings: Five cell lines viability, CellTiter-Glo ATP luminescence, 48-72 h; max response: hits give low values
Procedure, shortened: as §1

HACAT [3] = assay: qHTS assay to identify novel small-molecules to repurpose for Merkel cell carcinoma treatment (AID 1296009); settings: MCC and control cell lines, CellTiter-Glo viability, 72 h; series mostly up to 44.8 µM; note: nearly all actives have a fitted effect of over 60% in size; note: potency is the fitted concentration of half-maximal effect
Procedure, shortened: (§2)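 Cell viability, measured as CellTiter-Glo luminescence, was normalized between DMSO and no-cell wells. The cells had been exposed to 8- or 11-point compound dilutions for 72 hr at 37 degree celsius.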

HEK293T [4] = assay: as above; settings: MCC and control cell lines, CellTiter-Glo viability, 72 h; at 44.8 µM (top of the series) unless noted
Procedure, shortened: as §2

MCC-13 = assay: as above; settings: MCC and control cell lines, CellTiter-Glo viability, 72 h; series mostly up to 46 µM
Procedure, shortened: as §2

MCC-26 = assay: as above; settings: MCC and control cell lines, CellTiter-Glo viability, 72 h; series mostly up to 46 µM
Procedure, shortened: as §2

MKL-1 = assay: as above; settings: MCC and control cell lines, CellTiter-Glo viability, 72 h; series mostly up to 46 µM
Procedure, shortened: as §2

MKL-2 = assay: as above; settings: MCC and control cell lines, CellTiter-Glo viability, 72 h; series mostly up to 46 µM
Procedure, shortened: as §2

UISO = assay: as above; settings: MCC and control cell lines, CellTiter-Glo viability, 72 h; series mostly up to 46 µM
Procedure, shortened: as §2

WaGa = assay: as above; settings: MCC and control cell lines, CellTiter-Glo viability, 72 h; series mostly up to 46 µM
Procedure, shortened: as §2

C33A = assay: Primary qHTS to identify gynecologic anti-cancer compounds using libraries of approved drugs and bioactive compounds (AID 1345084); settings: Gynecologic cancer cell panel viability, ATPlite luminescence, 48 h; series mostly up to 57.5 µM; note: nearly all actives have a fitted effect of over 55% in size
Procedure, shortened: (§3)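 Cells, 1,000 per well, plated 16 h, then exposed 48 h at 37 C to compounds. Viability by ATPlite luminescence after 15 min at room temperature.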

CASKI = assay: as above; settings: Gynecologic cancer cell panel viability, ATPlite luminescence, 48 h; series mostly up to 57.5 µM
Procedure, shortened: as §3

Es-2 = assay: as above; settings: Gynecologic cancer cell panel viability, ATPlite luminescence, 48 h; series mostly up to 57.5 µM
Procedure, shortened: as §3

HeLa = assay: as above; settings: Gynecologic cancer cell panel viability, ATPlite luminescence, 48 h; series mostly up to 57.5 µM
Procedure, shortened: as §3

Hek293T [5] = assay: as above; settings: Gynecologic cancer cell panel viability, ATPlite luminescence, 48 h, control line for the selectivity index; series mostly up to 57.5 µM
Procedure, shortened: as §3

JEG-3 = assay: as above; settings: Gynecologic cancer cell panel viability, ATPlite luminescence, 48 h; series mostly up to 57.5 µM
Procedure, shortened: as §3

NIH3T3 [6] = assay: qHTS assay to identify novel small-molecules to repurpose for Merkel cell carcinoma treatment (AID 1296009); settings: MCC and control cell lines, CellTiter-Glo viability, 72 h; at 44.8 µM (top of the series) unless noted; note: nearly all actives have a fitted effect of over 60% in size; note: potency is the fitted concentration of half-maximal effect
Procedure, shortened: as §2

CAOV3 = assay: Primary qHTS to identify gynecologic anti-cancer compounds using libraries of approved drugs and bioactive compounds (AID 1345084); settings: Gynecologic cancer cell panel viability, ATPlite luminescence, 48 h; series mostly up to 57.5 µM; note: nearly all actives have a fitted effect of over 55% in size
Procedure, shortened: as §3
% is set by controls: 0 for no effect and ±100 for the full control effect.

Cc1ccc(CN2CCNCC2)cc1NC(=O)CNc1ccc(F)c(F)c1
inactive: max response (HEK293) -5.99% | outcome (HEK293) | outcome (HaCat [1]) | max response (KB-3-1) 4% | outcome (KB-3-1) | max response (NIH3T3 [2]) -3.35% and 3.71% | Potency (HACAT [3]) | outcome (HEK293T [4]) | Potency (MCC-13) | Potency (MCC-26) | Potency (MKL-1) | Potency (MKL-2) | Potency (UISO) | Potency (WaGa) | Potency (C33A) | Potency (CASKI) | Potency (Es-2) | Potency (HeLa) | Potency (Hek293T [5]) | Potency (JEG-3)

Cc1ccc2nc(NC(=O)CSc3nc4c(c(=O)n3-c3ccccc3)SCC4)sc2c1
inactive: outcome (HEK293) | max response (HaCat [1]) 3.94% | max response (KB-3-1) -10.5% | max response (NIH3T3 [2]) -19.8% | outcome (HEK293T [4]) | Potency (MCC-13) | Potency (MCC-26) | Potency (MKL-1) | Potency (MKL-2) | Potency (C33A) | Potency (CASKI) | Potency (Es-2) | Potency (HeLa) | Potency (Hek293T [5]) | Potency (JEG-3)
active: Potency (KB-3-1) 9.35 µM

CC(C)(C)c1cc(C(C)(C)C)c(NC(=O)c2c[nH]c3ccccc3c2=O)cc1O
inactive: outcome (HEK293) | outcome (HaCat [1]) | max response (KB-3-1) -1.43% | outcome (NIH3T3 [2]) | Potency (HACAT [3]) | outcome (HEK293T [4]) | Potency (MCC-13) | Potency (MCC-26) | Potency (MKL-1) | Potency (MKL-2) | outcome (NIH3T3 [6]) | Potency (UISO) | Potency (WaGa)

CNC(=O)c1ccc(N2C(=S)N(c3cnc(C#N)c(C(F)(F)F)c3)C(=O)C23CCC3)cc1F
active: Potency (MKL-2) 26.4 µM | Potency (WaGa) 9.35 µM
inactive: outcome (HEK293) | max response (HaCat [1]) -2.38% and -0.362% | max response (KB-3-1) -8.3% | outcome (KB-3-1) | max response (NIH3T3 [2]) 0.376% | outcome (NIH3T3 [2]) | outcome (HEK293T [4]) | outcome (NIH3T3 [6]) | Potency (C33A) | Potency (CAOV3) | Potency (CASKI) | Potency (Es-2) | Potency (HeLa) | Potency (Hek293T [5]) | Potency (JEG-3)

O=C(c1cncc(Br)c1)N1CCC(N2CCCC2)CC1
inactive: max response (HEK293) 2.69% and -9.71% | max response (HaCat [1]) 2.29% and 3.12% | max response (KB-3-1) 1.64% | outcome (KB-3-1) | max response (NIH3T3 [2]) 4.3% and 2.16% | Potency (MCC-13) | Potency (MCC-26) | Potency (MKL-1) | Potency (MKL-2) | Potency (UISO) | Potency (WaGa) | Potency (C33A) | Potency (CASKI) | Potency (Es-2) | Potency (HeLa) | Potency (Hek293T [5]) | Potency (JEG-3)

CCOc1ccccc1OCCNC(C)Cc1ccc(OC)c(S(N)(=O)=O)c1 (centres undefined)
inactive: max response (HEK293) -25.2% | max response (HaCat [1]) -9.05% | outcome (HaCat [1]) | max response (KB-3-1) 7.71% | outcome (KB-3-1) | max response (NIH3T3 [2]) -0.288% | outcome (NIH3T3 [2]) | Potency (HACAT [3]) | Potency (MCC-13) | Potency (MCC-26) | Potency (MKL-1) | Potency (MKL-2) | outcome (NIH3T3 [6]) | Potency (UISO) | Potency (WaGa) | Potency (C33A) | Potency (CAOV3) | Potency (CASKI) | Potency (Es-2) | Potency (HeLa) | Potency (Hek293T [5]) | Potency (JEG-3)

O=C(O)[C@H](Cc1c[nH]c2ccccc12)N1C(=O)c2ccccc2C1=O
inactive: outcome (HEK293) | outcome (HaCat [1]) | max response (KB-3-1) 3.99% | max response (NIH3T3 [2]) 4.64% | Potency (HACAT [3]) | outcome (HEK293T [4]) inactive [at 92 µM] | Potency (MCC-13) | Potency (MCC-26) | Potency (MKL-1) | Potency (MKL-2) | Potency (UISO) | Potency (WaGa)

C[C@@H]1COC(Nc2ccc3ncnc(Nc4ccc(OCc5nccs5)c(Cl)c4)c3c2)=N1
active: Potency (HEK293) 8.33 µM and 16.4 µM | Potency (HaCat [1]) 1.66 µM and 1.3 µM
inactive: max response (KB-3-1) -27.7% | max response (NIH3T3 [2]) -19.2% | outcome (NIH3T3 [2]) | Potency (MCC-13) | outcome (NIH3T3 [6]) | Potency (HeLa) | Potency (JEG-3)

Cc1coc2c1C(=O)C(=O)c1c-2ccc2c1CCCC2(C)C
active: Potency (HEK293) 9.2 µM | Potency (KB-3-1) 16.4 µM
inactive: max response (HaCat [1]) -3.22% | outcome (HaCat [1]) | max response (KB-3-1) -4.98% | max response (NIH3T3 [2]) -27% | outcome (NIH3T3 [2]) | Potency (HACAT [3]) | Potency (MCC-13) | Potency (MKL-1) | Potency (MKL-2) | outcome (NIH3T3 [6]) | Potency (UISO) | Potency (WaGa) | Potency (C33A) | Potency (CASKI) | Potency (Es-2) | Potency (Hek293T [5])

CNC(=O)c1c(F)cccc1Nc1nc(Nc2cc3c(cc2OC)CCN3C(=O)CN(C)C)nc2[nH]ccc12
active: Potency (HEK293) 4.18 µM and 13 µM | Potency (HaCat [1]) 18.4 µM | Potency (NIH3T3 [2]) 7.31 µM | Potency (MKL-1) 18.7 µM | Potency (MKL-2) 5.9 µM | Potency (UISO) 5.9 µM | Potency (WaGa) 18.7 µM
inactive: outcome (HaCat [1]) | Potency (HACAT [3]) | Potency (C33A) | Potency (CASKI) | Potency (Es-2) | Potency (HeLa) | Potency (Hek293T [5]) | Potency (JEG-3)
